# RE007 growth inh – less growth of the S. pombe RE007 Vpr strain; AID 651644; S. pombe RE007 Vpr strain, BacTiter-Glo ATP luminescence, 24 h; Potency, µM (series often up to 92.2 µM), for the others: at the top dose activity change, negative = less growth, usual class: inhibitors; actives 0.21% (n = 360,000); active = well fitted falling curve with a large enough effect; inconclusive = small, poorly fitted or top-dose-only effect; inactive = no such curve, though single readings can be large or run the other way; also: nearly all actives have a fitted effect of over 50% in size
#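 Fission yeast RE007 carrying one integrated HIV-1 vpr copy, seeded at OD 0.01 in PMG+AL medium with 23 nL pinned compound. Grown 24 h at 30 degrees; viability read by BacTiter-Glo luminescence after 5 min.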
# LmPK inhibitor – LmPK (Leishmania mexicana) enzyme inhibition. Q27686. purified LmPK, Kinase-Glo ATP luminescence, 1 h. Potency, µM (doses to about 57.5 µM), for the others: top-dose activity change, negative = inhibition, hits mostly inhibitors. actives 0.37% (n = 290,000). AID 1721
# Target sequence (Q27686 whole entry, looked up): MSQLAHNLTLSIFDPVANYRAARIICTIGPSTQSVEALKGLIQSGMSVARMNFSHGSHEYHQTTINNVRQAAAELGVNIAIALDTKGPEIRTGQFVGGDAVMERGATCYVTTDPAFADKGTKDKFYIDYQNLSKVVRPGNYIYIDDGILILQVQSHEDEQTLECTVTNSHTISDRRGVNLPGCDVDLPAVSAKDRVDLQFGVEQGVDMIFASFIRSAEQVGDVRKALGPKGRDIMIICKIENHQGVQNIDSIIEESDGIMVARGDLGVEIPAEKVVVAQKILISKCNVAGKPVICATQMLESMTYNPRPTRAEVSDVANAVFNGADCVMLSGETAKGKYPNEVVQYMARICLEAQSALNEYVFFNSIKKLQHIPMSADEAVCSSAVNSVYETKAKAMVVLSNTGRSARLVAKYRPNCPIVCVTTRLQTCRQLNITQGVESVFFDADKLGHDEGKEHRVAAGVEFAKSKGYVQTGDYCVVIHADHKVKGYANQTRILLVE
#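 In 50 mM imidazole pH 7.2 with 7 mM MgCl2, LmPK (0.1 nM) turned over PEP (0.5 mM) and ADP (0.1 mM) for 1 h at room temperature. Luciferase read-out of ATP.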
# TbPYK inhibitor – T. brucei pyruvate kinase inhibition | Q57TT1 | TbPYK enzyme, Kinase-Glo Plus ATP luminescence, 45 min | Potency, µM (highest dose often 76.8 µM), for inactives: top-dose activity, negative = inhibition, usual class: inhibitors | actives 0.12% (n = 410,000) | AID 624173; also: nearly all actives have a fitted effect of over 50% in size
#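 Screened from lowest to highest concentration, compounds were pinned into TbPYK/substrate mixtures, and ADP (130 uM final) was added. Plates sat at room temperature for 45 min prior to Kinase-Glo Plus detection by luminescence.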
# AMA1-RON2 inh – AMA1-RON2 (P. falciparum) interaction inhibition | AlphaScreen AMA1-biotinylated RON2 peptide binding | Potency, µM (titrated, usually from 58.2 µM), for inactives: top-dose activity change, negative = inhibition, actives largely listed as inhibitors | actives 0.2% (n = 360,000) | AID 720542;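 also: 0% = vehicle wells and -100% = peptide control; nearly all actives have a fitted effect of over 45% in size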
#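 AMA1 (3D7) with his tag at 25 nM final met compounds first, then biotinylated RON2 peptide at 25 nM; detection used donor plus acceptor beads, 10 µg/mL apiece, read by AlphaScreen after 30 min at room temperature.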
# Vaccinia mCherry – inhibitors of vaccinia virus infection (mCherry reporter signal); Potency, µM (series often up to 36.5 µM), without a hit: at the highest dose activity change, negative = inhibition, usual class: inhibitors; actives 0.63% (n = 310,000); AID 720579; Vaccinia virus mCherry reporter infection, fluorescence; calls by dose curve; tested in A549 cells; also: nearly all actives have a fitted effect of over 35% in size
# Vaccinia Venus – vaccinia inhibition (Venus reporter); Potency, µM (titrated, usually from 36.5 µM), for inactives: at the highest dose activity change, negative = inhibition, most hits filed as inhibitors; Vaccinia virus Venus reporter expression, fluorescence; actives 0.46% (n = 330,000); calls by dose curve; tested in A549 cells; also: nearly all actives have a fitted effect of over 30% in size
# * hit, by the source's call; i = inactive; ? = inconclusive; / = not tested or not shown; [ ] = dose if it differs, or a comment. The list is not random: actives were taken first. Their share in the collection is about 1.3%. Unless noted, calls follow the shape of the dose curve; as a rule, active = well fitted curve in the direction sought with a large enough effect; inconclusive = small, poorly fitted or top-dose-only effect, or another doubt; inactive = no such curve, though single readings can be large; an effect the other way counts as inactive or inconclusive. Unless noted, % is scaled to controls: 0 for no effect and ±100 for the full control effect; potency is read from the fitted curve at half-maximal effect.
SMILES,RE007 growth inh,LmPK inhibitor,TbPYK inhibitor,AMA1-RON2 inh,Vaccinia mCherry,Vaccinia Venus
COc1cc2nc(C#N)nc(N)c2cc1OC,/,/,/,/,-10%,-6%
CCC(C)NC(=O)c1cn(CC)c2cc(N3CCN(C(=O)c4ccco4)CC3)c(F)cc2c1=O (centres undefined),-6%,6%,-3%,3%,5µM*,?
c1ccc2c(c1)[IH]c1ccccc1-2,?,/,2%,13%,?,11µM*
CCN(CC)C(=O)CC(c1ccc(N(C)C)cc1)c1c(OC)cc(OC)c2c(-c3ccccc3)cc(=O)oc12 (centres undefined),-4%,0%,-14%,22µM*,?,?
Cc1cccc(C)c1OCC(O)Cn1c2ccccc2c2ccccc21 (centres undefined),35µM*,3%,0%,-15%,/,/
Cc1ccc(OCc2nc(-c3ccccn3)no2)c(Br)c1,-14%,16µM*,-3%,15%,/,/
Cc1ccnc(NC(c2ccccc2F)c2ccc3cccnc3c2O)c1 (centres undefined),/,/,17%,/,16µM*,?
CC(C)(C)c1ccc(C(=O)NCCCN2CCN(CCCNC(=O)c3ccc(C(C)(C)C)cc3)CC2)cc1,67%,4%,-1%,-1%[2.32 µM],?,11µM*
O=C(CCN1Cc2ccccc2OC(c2ccccc2F)C1)N1CCC(N2CCCC(O)C2)CC1 (centres undefined),/,/,/,/,-9%,-11%
O=C(COc1ccc([N+](=O)[O-])cc1)Nc1nc(-c2ccccn2)cs1,?,/,-11%,31%,5.6µM*,?
Cn1c(SCC(=O)NCC2CCCO2)nnc1-c1ccc(S(=O)(=O)N2CCCC2)cc1 (centres undefined),6%,0%,-4%,2%,-12%,-6%
Cc1cc(C(=O)NCC2CCC3(CCN(Cc4cccc(F)c4F)CC3)O2)n(C)n1 (centres undefined),/,/,/,/,-3%,-23%
NC(CCc1ccccc1)c1csc(NC(=O)NCCc2ccccc2)n1 (centres undefined),-6%[18.4 µM],/,2%,58%,-12%,-16%
O=C(Nc1ccccc1N1CCOCC1)c1ccc([N+](=O)[O-])o1,-6%,-10%,-6%,7%,11µM*,?
O=C(Nc1ccccc1Cl)N1CCN(c2ccc3nnc(-c4ccc(F)cc4)n3n2)CC1,21%,4%,1%,-1%,-4%,-7%
O=C(Nc1cccc(S(=O)(=O)N2CCCCC2)c1)c1ccc([N+](=O)[O-])o1,1%,2%,4%,0%,11µM*,10µM*
CCOC(=O)N1CCN(Cc2ccc3c(c2)CN(C(=O)c2ccc(C#CC(C)(C)O)o2)CCO3)CC1,/,/,/,/,-27%,-19%
COc1ccc(N2C(=O)[C@@H]3C[C@H]2CN3Cc2cccn2-c2ccc(Cl)cn2)c(C)c1,/,/,/,/,-7%,0%
CO[C@@H](COC(N)=O)C1=C(N2CC2)C(=O)C(C)=C(N2CC2)C1=O,/,/,3%,/,/,/
O=C1CC(C(=O)N2CCCC(c3nc(-c4ccncc4)ncc3-c3ccccc3)C2)C2(CCCCC2)O1 (centres undefined),/,/,/,/,-14%,0%
COc1ccc(C(=O)NCc2nc(-c3cccc(NC(=O)c4ccc(C)s4)c3)oc2C)cc1,/,/,/,/,-11%,0%
CCSc1ncc(Cl)c(C(=O)Nc2ccc(S(=O)(=O)N3CCC(C)CC3)cc2)n1,/,/,-1%,/,?,-20%
CCCOc1ccc(C(=O)CCN2CCCCC2)cc1,18µM*,3%,3%,-4%,/,-13%
Cc1ccc(-n2ncc3c(N4CCCCC4)ncnc32)cc1,/,/,-15%,/,-13%,-1%
CN(C)c1ccc(-c2csc(C(O)c3ccccc3)n2)cc1 (centres undefined),8%[18.4 µM],/,6%,25µM*,24%,-3%
SMILES,RE007 growth inh,LmPK inhibitor,TbPYK inhibitor,AMA1-RON2 inh,Vaccinia mCherry,Vaccinia Venus
Cc1ccc2c(c1)COc1c3ccc(C(=O)N4CCOCC4)cc3nn1-2,-33%,16µM*,-15%,-10%,-17%,?
O=C(COC(=O)c1ccccc1C(=O)c1ccc(Cl)c([N+](=O)[O-])c1)NC1CC1,-2%,-5%,-12%,14%,?,10µM*
CCOc1cc(/C=N/Nc2nnc(C)n2N)ccc1OC(C)=O,-6%,-4%,-6%,33%,28µM*,?
C=C1C(=O)C=C2CN(C(=O)c3ccccc3)[C@@](Cc3ccc(F)cc3)(C(=O)OC)[C@@H]12,12%,-2%,?,13%,?,8.9µM*
Cc1ccc(C)c(S(=O)(=O)c2nnn3c2nc(NCc2ccc4c(c2)OCO4)c2sccc23)c1,/,/,-7%,/,-26%,?
CC(O)(COc1ccccc1)c1ccc2c(c1)CN(Cc1cccc3cccnc13)CCO2 (centres undefined),/,/,/,/,i,-3%
Cc1ccc(C(=O)NCCc2nnc3n2CCN(Cc2ccnc4ccccc24)CC3)c(C)c1,/,/,/,/,-13%,-14%
Cc1cccc2nc(-c3ccccn3)c(Nc3ccc(F)cc3)n12,/,/,-1%,/,10µM*,?
Cc1ccc(S(=O)(=O)Oc2ccccc2/C=N/NC(N)=S)cc1,2%,7%,-11%,8%,?,1.3µM*
CC(C)C(Cl)=NOC(=O)Nc1ccc(F)cc1,10µM*,/,-9%,5%,i,-13%
O=C(OCn1ncc(Cl)c(Cl)c1=O)c1ccc(F)cc1,/,2%,/,/,/,/
Cc1ccnc(NC(c2ccccc2)c2ccc3cccnc3c2O)c1 (centres undefined),?,/,68%,-78%,?,?
COc1cccc(NC(=O)c2cccc(C(=O)Nc3cccc(OC)c3)n2)c1,-1%,-1%,5%,13%,-21%,-4%
Cc1ccc(C2CC(c3ccco3)n3ncnc3N2)cc1 (centres undefined),-21%,0%,-6%,-10%,-11%,-3%
Cc1cnc2c(C)cccc2c1C,/,/,/,/,-8%,2%
Brc1ccc2c(c1)OCCOCCOc1cc(Br)ccc1OCCOCCOCCO2,?,2%,-5%,4%,?,10µM*
C=CCN(CC=C)Cc1cc(=O)oc2ccc3ccccc3c12,-27%,/,2%,30%,-4%,-21%
O=C(Nc1nc(-c2ccccn2)cs1)Nc1ccc(F)cc1F,-4%,-5%,-21%,88%,4µM*,?
Cc1ccc(Nc2nc3nonc3nc2Nc2cccc(C(F)(F)F)c2)cc1Cl,/,/,1%,/,3.5µM*,3.5µM*
CC(C)c1c(C(=O)N2CCN(CCO)CC2)cnn1-c1nccc(-c2cccs2)n1,/,/,/,/,-14%,-7%
Cc1ccn2c(Nc3ccc(F)cc3)c(-c3ccccn3)nc2c1,/,/,4%,/,?,?
NS(=O)(=O)c1ccc(NC(=O)c2nc(S(=O)(=O)Cc3ccccc3F)ncc2Cl)cc1,/,/,/,/,21%,-9%
O=C(Nc1ccccc1N1CCN(C(=O)c2ccc(Cl)cc2)CC1)c1ccc([N+](=O)[O-])o1,4%,-5%,6%,?,?,?
COC(=O)c1cc(C)nc2c1C(=O)C(=O)C=C2N1CCOCC1,-2%,-10%,-12%,?,?,4.5µM*
